Most compounds without a hit are left out; they make up all but 2.6% or so of the library.
CRFBP-R2 block = CRF-BP/CRF-R2 complex antagonism; HEK293 CRF-R2/CRF-BP, CRF-induced calcium fluorescence; inhibition, % at 11.8 µM; actives 0.59% (n = 350,000);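 active = inhibition of the ligand-induced calcium signal above about 50% at the single tested concentration, limit read from the data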
PABP1 MLLE inh = inhibitors of microRNA-mediated deadenylation, human PABP1 MLLE binding; P11940; GST-MLLE / FITC-PAM2 fluorescence polarization; inhibition, % at 20 µM; actives 0.36% (n = 360,000); AID 588489; in the data active = inhibition above about 35%, passing the limit was not always enough;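 note: plate controls were DMSO wells with GST-MLLE for no effect and wells lacking GST-MLLE protein for full effect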
eIF4H FP inh = inhibitors of RNA binding by human eIF4H | eIF4H fluorescence polarization binding assay | actives 0.94% (n = 290,000) | Q15056 | inhibition, % at 35 µM;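 note: calls also rest on retests at 20 µM and on dose response follow-up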
PHOSPHO1 inh = PHOSPHO1 (human) inhibition; Q8TCT1; recombinant PHOSPHO1, absorbance phosphatase assay; inhibition, % at 13.3 µM; actives 1.1% (n = 290,000); AID 1565; in the data active = inhibition above about 60%
Target sequence (Q8TCT1 whole entry, looked up): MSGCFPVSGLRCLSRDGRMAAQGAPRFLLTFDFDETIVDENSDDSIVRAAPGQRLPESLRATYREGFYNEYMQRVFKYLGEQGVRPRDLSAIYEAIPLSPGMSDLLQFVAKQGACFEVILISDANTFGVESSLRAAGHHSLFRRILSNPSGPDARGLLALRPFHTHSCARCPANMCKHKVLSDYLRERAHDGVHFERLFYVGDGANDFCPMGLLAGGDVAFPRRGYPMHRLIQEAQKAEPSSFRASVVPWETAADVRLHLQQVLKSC
PABP polyA inh = blocks human PABP binding to poly(A) RNA; P11940; fluorescence polarization; inhibition, % at 35 µM; actives 1% (n = 290,000);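 note: calls also rest on retests at 20 µM and on dose response follow-up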
Starred values were filed as active, the others as inactive; / = no result given; + = active, no number. Unless noted, the rule behind the calls is not given here.

SMILES	CRFBP-R2 block	PABP1 MLLE inh	eIF4H FP inh	PHOSPHO1 inh	PABP polyA inh
O=C(NCc1ccc(F)cc1)c1cc(C2CCCCN2C(=O)CCCc2ccccc2)on1 (stereo not drawn)	/	7	/	/	/
CCN(CC)Cc1c(C)[nH]c2ccc(NC(C)=O)cc2c1=O	67*	9	/	/	/
C=CCn1c(O)c(N=NC(=S)Nc2ccccc2F)c2cc(S(=O)(=O)N3CCOCC3)ccc21	24	42*	0	-13	1
COc1cc(OC)cc(C(=O)NCC(=O)OCc2cc(=O)oc3cc(OC)ccc23)c1	105*	-3	-16	24	2
O=c1[nH]c(SCc2n[nH]c(=S)n2-c2ccccc2)nc2sc3c(c12)CCC3	93*	16	8	85*	10
Cc1oc2ccc(O)cc2c1C(=O)c1ccc([N+](=O)[O-])cc1	16	-4	+	-7	66*
CCNS(=O)(=O)c1ccc(NC(=O)Cc2ccc(F)cc2)cc1	-2	4	4	17	2
CCOc1cc(C(=S)N2CCOCC2)ccc1OC	-2	56*	-6	58	-6
O=C(CN1c2cccc3cccc(c23)S1(=O)=O)NC1CCCCC1	70*	7	/	/	/
Cc1ccc(Nc2nnc(SCc3cc(=O)n4cc(C)ccc4n3)s2)cc1	-5	-19	1	-4	3
COc1ccc(OC(C)C(=O)NC2CCCCCCC2)cc1 (stereo not drawn)	7	-7	-8	25	-1
COCCCN1CN(S(=O)(=O)c2ccc(Cl)cc2)c2nc3ccccc3nc21	6	16	50*	35	53*
CC1CCCN(c2c([N+](=O)[O-])cc(C(=O)O)cc2[N+](=O)[O-])C1 (stereo not drawn)	16	17	-6	-7	6
CNS(=O)(=O)c1cccc(C(=O)NCC(c2ccco2)N(C)C)c1 (stereo not drawn)	111*	-7	2	16	7
COc1cc(C)ccc1OCCCOc1ccccc1Br	7	5	1	2	-3
Cc1ccc(S(=O)(=O)N2CCC(C(=O)Nc3nnc(-c4ccco4)s3)CC2)cc1	-13	-2	17	-16	-12
COCCn1nnnc1C(c1ccccc1)N1CCN(c2ccccc2)CC1 (stereo not drawn)	52*	-7	-10	-16	-4
CCN(CC)S(=O)(=O)c1ccc2c(c1)nc(SCn1nnc3ccccc3c1=O)n2CC	10	43*	-9	36	-6
Cc1cc(O)cc2c1C(=O)/C(=C/c1ccco1)O2	-35	-11	61*	11	43*
Cc1ccc(/C(O)=C2/C(=O)C(=O)N(CCN3CCOCC3)C2c2ccccn2)cc1 (stereo not drawn)	20	11	15	-8	29
CC1(C)C[C@@H]2C[C@@](C)(CN2C(=O)c2ccccc2)C1	-6	-5	-3	24	-3
C=CCNC(=O)/C(=C/c1ccccc1OCC)NC(=O)c1ccccc1	6	-6	-9	3	5
CC(C)Nc1nc(NCc2ccccc2)c2sccc2n1	/	-9	/	/	/
COc1cccc(/C=C2\SC(=S)N(c3cccnc3)C2=O)c1OC	-23	55*	0	-1	24
CC(C)[C@H](N)c1nnc(SCC(=O)c2ccc(Cl)cc2)o1	-2	-6	-2	82*	5
SMILES	CRFBP-R2 block	PABP1 MLLE inh	eIF4H FP inh	PHOSPHO1 inh	PABP polyA inh
O=C(Nc1nnc(-c2ccco2)s1)C1CCCCC1	-16	-9	46	75*	13
CCCn1c(Cc2ccccc2)nnc1SC(C)C(=O)NC1CC1 (stereo not drawn)	-5	8	/	/	/
CCN1C[C@@H]2[C@@H]3C(=O)N(C)C(=O)[C@@H]3[C@](Cc3ccccc3)(C(=O)OC)N2C1=NC1CCCCC1	-5	-5	/	/	/
CCOC(=O)C1(C)CCCN(C(=O)c2ccccc2OC(F)(F)F)C1 (stereo not drawn)	/	-5	/	/	/
Cc1noc(-c2ccccc2)c1NC(=O)Nc1ccc2nc([C@H]3C[C@H](O)[C@@H](CO)O3)[nH]c2c1	/	-6	/	/	/
O=C1NN=C2CCCCCCC12 (stereo not drawn)	13	8	/	/	/
COc1ccc(-c2cc(C(F)(F)F)n3nc(C(N)=O)cc3n2)cc1	4	7	/	/	/
COc1ccccc1C(=O)CSc1n[nH]c(N)n1	-2	21	-1	80*	8
Cc1ccc(S(=O)(=O)CNC(=S)c2cccc(C)c2)cc1	15	23	-6	90*	3
CN(C)CCOC1c2ccccc2CCc2ccc3ccccc3c21 (stereo not drawn)	-12	-11	/	/	/
CCOC(=O)CC(=O)CSc1nc(N)c(C#N)c(-c2ccc(Cl)cc2)c1C#N	-35	-5	114*	19	111*
C[C@H](CO)N1C[C@H](C)[C@@H](CN(C)CC2CC2)Oc2c(NC(=O)Cc3ccccc3)cccc2C1=O	8	7	/	/	/
CCCCn1c(SCc2c(C)noc2C)nc2cc(S(N)(=O)=O)ccc21	54*	-27	-8	33	4
CCOC(=O)c1c(CN2CCN(CCO)CC2)n(C)c2cc(Br)c(OC)cc12	-15	-3	-13	4	-5
O=C(CC1SC(=Nc2ccc(OC(F)F)cc2)N(CCC2=CCCCC2)C1=O)Nc1ccccc1F (stereo not drawn)	-28	2	-12	18	0
COCCNC(=S)NN(c1ccccc1)c1ccccc1	-1	20	-7	10	5
CC1CCC/C(=C\Nc2ccc(O)cc2)C1=O (stereo not drawn)	-28	-23	20	70*	34
Cc1ccc(Cl)cc1N1CCN(C(=O)Cc2c(C(=O)O)[nH]c3ccccc23)CC1	58*	-9	12	-11	13
CC(C)(C)C(=O)NCc1ccc(C(=O)CN2C(=O)NC3(CCCC3)C2=O)s1	3	-5	/	/	/
COc1ccc(-c2c(C)nn3c(N4CCOCC4)cc(C)nc23)cc1OC	13	6	-17	/	-5
O=C1N(C2CCCC2)C[C@@H]2C[C@@H](c3cn[nH]c3-c3ccc(Cl)cc3)N3CCC[C@@]123	-39	-6	4	28	56*
C=CCNc1nnc(SC2CC(=O)N(c3ccc(OC)cc3)C2=O)s1 (stereo not drawn)	14	28	-2	93*	0
CC(C)OCCCn1c(=S)[nH]c2ccc(N3CCOCC3)cc2c1=O	-9	-40	8	0	16
CCCCCCCn1c(NC(=O)CC)nc2ccccc21	-17	-8	74*	4	2.0*
CCCC(=O)N1CCCC1(C)C(=O)Nc1ccc(-n2cccc2)cc1 (stereo not drawn)	/	10	/	/	/
O=c1[nH]ncc(N/N=C\c2cccs2)c1Cl	-13	-4	+	42	71*

Assay outcomes as filed in PubChem.
